Among the test systems are T-47D breast; BT-549 breast; MDA-MB-435 melanoma; SW-620 colon; MCF7 breast; HCT-116 colon; HCC-2998 colon; KM12 colon.
Test in all cases: NCI-60 one-dose screen, 48 h (100 = growth as untreated, 0 = no growth, -100 = all killed)
What all share (settings): 10 µM unless noted

Compounds without any hit were thinned out: in the full panel of roughly 83,000, 20% have a hit.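 The endpoint reported here, percent growth, reads 100 for growth as untreated, 0 for no net growth and -100 for all cells dead.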 A number with no mark means an inactive call. Active and inactive are the calls of the source. Rule for the calls: active = growth percent below 10; inactive = the rest.

Regarding `CC1(C)OC2C(CO[Si](C)(C)C(C)(C)C)OC(n3c(I)c(C#C[Si](C)(C)C)c(=O)[nH]c3=O)C2O1` (stereo not given), the growth in the experiment on T-47D breast was 96.2%; in the experiment with BT-549 breast, 118%; in the experiment with MDA-MB-435 melanoma, 83%; in the experiment with SW-620 colon, -43% (active); with MCF7 breast it was 106%; with HCT-116 colon, 71%. Also, the growth with HCC-2998 colon was -51% (active); in the experiment on KM12 colon it was 107%.
On to `CCCCN(CCCC)CC(C)(C)C(O)c1ccc(OC)c2ccccc12` (stereo not given), for which the growth with T-47D breast is 52.9%; with BT-549 breast, 57.1%; with MDA-MB-435 melanoma it was 59.3%; in the experiment on SW-620 colon it was 33.4%; with MCF7 breast, 45.5%; in the experiment on HCT-116 colon, 3.51% (active). The growth is 51.9% in the experiment on HCC-2998 colon and 45.1% with KM12 colon.
As for `CCCCCCCCCOc1c(OC)cc(C2CC(=O)Nc3c2c(C)nn3-c2nc3ccccc3[nH]2)cc1OC` (stereo not given), the growth with T-47D breast is -11% (active); with BT-549 breast it was -16.7% (active); with MDA-MB-435 melanoma, -47.4% (active); in the experiment on SW-620 colon, -29.2% (active); with MCF7 breast, 4.28% (active); in the experiment with HCT-116 colon, 0.609% (active). For the same molecule, the growth is 10% with HCC-2998 colon and -53.1% (active) in the experiment with KM12 colon.
For `CCN1C(=O)N(CC)C2Nn3c(s/c(=C\c4ccc(Cl)cc4Cl)c3=O)=NC21` (stereo not given), the growth is 76.9% with T-47D breast; 38.6% in the experiment on BT-549 breast; -40.7% (active) in the experiment with MDA-MB-435 melanoma; 30.4% with SW-620 colon; 28.9% in the experiment with MCF7 breast; 15.2% in the experiment with HCT-116 colon. Also, the growth in the experiment on HCC-2998 colon was 73.9%; in the experiment on KM12 colon it was 13.1%.
On to `CCCCc1ccc(Nc2ccc(Nc3ccc(CCCC)cc3S(=O)(=O)O)c3c2C(=O)c2ccccc2C3=O)c(S(=O)(=O)O)c1`, for which the growth in the experiment on T-47D breast is 106%; in the experiment with BT-549 breast, 94%; with MDA-MB-435 melanoma, 84.6%; in the experiment with SW-620 colon, 98.6%; in the experiment on MCF7 breast, 86.9%; in the experiment with HCT-116 colon it was 106%. For the same molecule, the figures for the growth in the experiment on HCC-2998 colon and in the experiment with KM12 colon were 117% and 96.9%, respectively.
Regarding `CC/C=C\CCC/C=C1/C(=O)C=C[C@@H]1C/C=C\CCCC(=O)O`, the growth is 55.3% with T-47D breast; 32.3% with BT-549 breast; 5.08% (active) with MDA-MB-435 melanoma; 9.71% (active) in the experiment on SW-620 colon; 20.2% in the experiment on MCF7 breast; -30.2% (active) in the experiment on HCT-116 colon. Moreover, the growth with HCC-2998 colon is 68.2%; with KM12 colon it was 32%.
For the molecule `NC(=O)c1ccc[n+]([C@@H]2O[C@H](COP(=O)([O-])OP(=O)(O)OC[C@H]3O[C@@H](n4cnc5c(N)ncnc54)[C@H](O)[C@@H]3O)[C@@H](O)[C@H]2O)c1`, the growth with T-47D breast is 114%; in the experiment with BT-549 breast, 95.9%; in the experiment with MDA-MB-435 melanoma it was 104%; in the experiment on SW-620 colon, 107%; in the experiment on MCF7 breast, 102%; with HCT-116 colon it was 94.7%. The growth with HCC-2998 colon is 100%; with KM12 colon it was 101%.
Regarding `Cc1ccc(C(=O)C2=C(O)C(=O)N(Cc3cccnc3)C2c2ccccc2F)o1` (stereo not given), the growth was 95.2% with T-47D breast; 99.2% in the experiment on BT-549 breast; 102% in the experiment with MDA-MB-435 melanoma; 103% in the experiment with SW-620 colon; 98.3% in the experiment on MCF7 breast; 95.2% in the experiment on HCT-116 colon. For the same molecule, the growth in the experiment on HCC-2998 colon was 94.3%; in the experiment on KM12 colon, 106%.
For `N#Cc1c(N)nc2c(C#N)c(NC(=O)c3ccccc3)nn2c1-c1ccccc1`, the growth with T-47D breast is 68.2%; with BT-549 breast it was 97.6%; in the experiment with MDA-MB-435 melanoma, 96.7%; in the experiment on SW-620 colon, 103%; in the experiment on MCF7 breast, 75.8%; with HCT-116 colon it was 92.7%. The growth in the experiment with HCC-2998 colon is 103%; in the experiment with KM12 colon, 95.7%.
Take `COc1cccc(-c2nn(-c3ccccc3)cc2-c2ccnc(NCCNC(=O)Nc3cccc(C(F)(F)F)c3)c2)c1`: the growth in the experiment with T-47D breast was 0.52% (active); with BT-549 breast, 26.1%; with MDA-MB-435 melanoma it was 29.1%; with SW-620 colon, 39%; in the experiment with MCF7 breast, 15.3%; in the experiment on HCT-116 colon, 10.5%. The figures for the growth with HCC-2998 colon and in the experiment with KM12 colon were -47% (active) and 2.54% (active), respectively.
With `Cc1cccc(NC(=O)N/C(N)=N/c2nc(C)c(C)s2)c1`, the growth with T-47D breast was 40.1%; with BT-549 breast it was 70.3%; in the experiment on MDA-MB-435 melanoma, -28.5% (active); with SW-620 colon, 25.7%; with MCF7 breast, 27%; in the experiment on HCT-116 colon, 33.5%. Also, the growth was 63.7% in the experiment on HCC-2998 colon and 23.4% in the experiment with KM12 colon.
In the case of `CCOc1c(C#N)nnc2c(C#N)c(NC(=O)c3ccccc3)nn12`, the growth was 98.8% in the experiment with T-47D breast; 102% with BT-549 breast; 102% in the experiment on MDA-MB-435 melanoma; 102% in the experiment on SW-620 colon; 93.4% with MCF7 breast; 100% in the experiment on HCT-116 colon. The growth in the experiment with HCC-2998 colon was 104%; with KM12 colon it was 101%.
For the molecule `COc1cc(C(=O)/C=C/c2c(-c3ccc(F)cc3)nc3sc(C)cn23)cc(OC)c1OC`, the growth in the experiment with T-47D breast was 9.38% (active); in the experiment with BT-549 breast it was 15%; with MDA-MB-435 melanoma, 3.64% (active); in the experiment on SW-620 colon it was 30.6%; in the experiment with MCF7 breast it was 29.5%; with HCT-116 colon, 20.1%. In addition, the growth in the experiment on HCC-2998 colon was 68.2%; in the experiment with KM12 colon it was 10.4%.
Turning to `Cn1c(-c2c(N)n(Cc3cccnc3)c3nc(C#N)c(C#N)nc23)nc2ccccc21`, the growth in the experiment with T-47D breast is 92.1%; in the experiment on BT-549 breast, 115%; in the experiment with MDA-MB-435 melanoma, 89.3%; in the experiment with SW-620 colon, 95.3%; with MCF7 breast, 103%; with HCT-116 colon, 44.5%. Moreover, the growth is 100% with HCC-2998 colon and 82.8% in the experiment on KM12 colon.
On to `COc1ccc(C(=O)COc2ccc(/C=C3\Oc4ccccc4C3=O)cc2)cc1`, for which the growth in the experiment with T-47D breast is 73.8%; in the experiment on BT-549 breast, 114%; with MDA-MB-435 melanoma, 59.7%; in the experiment with SW-620 colon, 110%; with MCF7 breast it was 115%; in the experiment on HCT-116 colon, 92.9%. Further, the growth in the experiment on HCC-2998 colon was 115%; with KM12 colon, 107%.
